In PubChem BioAssay (Tox21):
Results filed as inconclusive are left out. Activity calls are given as the source filed them. Calls come from the whole dose curve; as a rule, active = well fitted curve in the direction sought with a large enough effect in the repeat runs; inconclusive = weak or mixed curves; inactive = no such curve, though single readings can be large; an effect the other way counts as inactive or inconclusive.

Experiments:
[1] = A CellTox Green Cytotoxicity Assay to monitor cytotoxicity in HEK293 cells - 16 hour (AID 1224888); conditions: CellTox Green fluorescence; series mostly up to 76.8 µM; note: nearly all actives have a fitted effect of over 35% in size; note: potency is the fitted concentration of half-maximal effect
Method in brief: (§1)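 Nonlytic real-time cytotoxicity: HEK293 + CellTox Green reagent plated, 5 h preincubation, pintool compound addition (23 nL in DMSO), 37 C for 40 h, fluorescence measured at successive time points.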

[2] = qHTS RealTime-Glo MT Cell Viability Assay in HepG2 cells - 0 hour (AID 1224889); conditions: RealTime-Glo luminescence; series mostly up to 76.8 µM; note: nearly all actives have a fitted effect of over 50% in size
Method in brief: (§2)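 HepG2 cells were seeded at 600 cells/well together with NanoLuc luciferase and a cell-permeant prosubstrate, preincubated 5 h at 37 C/5% CO2, then pin-dosed with compounds in DMSO. Nonlytic luminescence from viable cells was read at each time point.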

[3] = A CellTox Green Cytotoxicity Assay to monitor cytotoxicity in HepG2 cells - 8 hour (AID 1224890); conditions: CellTox Green fluorescence; series mostly up to 76.8 µM; note: nearly all actives have a fitted effect of over 45% in size; note: potency is the fitted concentration of half-maximal effect
Method in brief: (§3)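 Read-out is fluorescence of a cyanine dye excluded from live cells that stains DNA of dead HepG2 cells, with signal proportional to cytotoxicity. Plates were read at 0, 8, 16, 24, 32 and 40 h after compound addition.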

[4] = A CellTox Green Cytotoxicity Assay to monitor cytotoxicity in HepG2 cells - 32 hour (AID 1224883); conditions: CellTox Green fluorescence; series mostly up to 76.8 µM; note: nearly all actives have a fitted effect of over 50% in size; note: potency is the fitted concentration of half-maximal effect
Method in brief: as §3

[5] = A CellTox Green Cytotoxicity Assay to monitor cytotoxicity in HEK293 cells - 8 hour (AID 1224884); conditions: CellTox Green fluorescence; series mostly up to 76.8 µM; note: nearly all actives have a fitted effect of over 35% in size
Method in brief: as §1

[6] = qHTS RealTime-Glo MT Cell Viability Assay in HepG2 cells - 16 hour (AID 1224885); conditions: RealTime-Glo luminescence; series mostly up to 76.8 µM; note: nearly all actives have a fitted effect of over 50% in size; note: potency is the fitted concentration of half-maximal effect
Method in brief: as §2

[7] = qHTS assay to identify small molecule antagonists of the estrogen receptor alpha (ER-alpha) signaling pathway using the BG1 cell line in the presence of 0.1 nM 17-beta-estradiol - cell viability counter screen (AID 1259241); conditions: VM7Luc4E2 (BG1) viability, CellTiter-Fluor protease, 22 h, 0.1 nM estradiol agonist added; series mostly up to 92.4 µM; note: nearly all actives have a fitted effect of over 40% in size
Method in brief: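 VM7Luc4E2 cells (endogenous full-length ER-alpha, 4xERE-luciferase), cultured 5 days in charcoal-stripped serum, exposed to compounds with 0.1 nM 17beta-estradiol (final) for 22 hr at 37C. Viability read in same wells as live-cell protease fluorescence after 30 min.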

[8] = qHTS RealTime-Glo MT Cell Viability Assay in HEK293 cells - 24 hour (AID 1224886); conditions: RealTime-Glo luminescence; series mostly up to 76.8 µM; note: nearly all actives have a fitted effect of over 50% in size; note: potency is the fitted concentration of half-maximal effect; for activity change, negative = cytotoxicity: top concentration of the series differs between compounds
Method in brief: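 HEK293 cells were seeded at 600 cells/well together with NanoLuc luciferase and cell-permeant prosubstrate, preincubated 5 h at 37 C/5% CO2, then given compound in DMSO by pintool. Luminescence from viable-cell prosubstrate reduction was read repeatedly over 40 h.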

[9] = qHTS RealTime-Glo MT Cell Viability Assay in HEK293 cells - 8 hour (AID 1224887); conditions: RealTime-Glo luminescence; series mostly up to 76.8 µM; note: nearly all actives have a fitted effect of over 50% in size; note: potency is the fitted concentration of half-maximal effect; for activity change, negative = cytotoxicity: top concentration of the series differs between compounds
Method in brief: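 Cells were seeded together with NanoLuc luciferase and a prosubstrate that viable cells reduce to a luciferase substrate. After a 5 h incubation at 37 C/5% CO2, compounds were added and luminescence was measured repeatedly during 40 h of treatment.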
% is set by controls: 0 for no effect and ±100 for the full control effect.

S=C(SSSSSSC(=S)N1CCCCC1)N1CCCCC1
inactive: activity change [1] 19.1% [at 15.8 µM, active compounds read high] | activity change, negative = cytotoxicity [2] -21.4% [at 15.8 µM] | cytotoxicity increase [3] -7.66% [at 15.8 µM]

CCN(CC)CCOC(=O)C1(C2CCCCC2)CCCCC1
inactive: Potency [5] | Potency [6] | Potency [7]
active: Potency [4] 23.9 µM

COCC(=O)O[C@]1(CCN(C)CCCc2nc3ccccc3[nH]2)CCc2cc(F)ccc2[C@@H]1C(C)C
active: Potency [6] 19 µM | Potency [8] 6.01 µM | Potency [9] 6.74 µM | Potency [1] 23.9 µM | Potency [3] 23.9 µM
inactive: Potency [5] | Potency [2] | Potency [7]

O=C=NCc1cccc(CN=C=O)c1
inactive: cytotoxicity increase [4] -2.41% [at 15.8 µM] | activity change, negative = cytotoxic [6] 0.437% [at 15.8 µM] | activity change, negative = cytotoxicity [9] 1.79% [at 15.8 µM] | activity change [1] -10.6% [at 15.8 µM, active compounds read high] | activity change, negative = cytotoxicity [2] 2.48% [at 15.8 µM] | cytotoxicity increase [3] -0.221% [at 15.8 µM] | activity change, negative = cytotoxicity [7] -0.0453% [at 19 µM]

Cc1c(C(=O)O)cccc1[N+](=O)[O-]
inactive: Potency [4] | Potency [5] | Potency [6] | Potency [9] | Potency [1] | Potency [2] | Potency [3] | Potency [7]

C=CC(C)(CCC=C(C)C)OC(=O)/C=C/c1ccccc1 (stereo not drawn)
active: Potency [4] 43.6 µM | Potency [1] 27.5 µM | Potency [3] 43.6 µM
inactive: Potency [6] | Potency [8] | Potency [9] | Potency [2] | Potency [7]

CSc1c(Cl)c(Cl)c(Cl)c(Cl)c1Cl
inactive: Potency [5] | Potency [6] | Potency [8] | Potency [1] | Potency [2] | Potency [3] | Potency [7]

CCc1c(Br)c(Br)c(Br)c(Br)c1Br
inactive: Potency [4] | Potency [6] | Potency [8] | Potency [9] | Potency [1] | Potency [2] | Potency [3] | Potency [7]

COc1ccccc1OCCNCC(O)COc1cccc2[nH]c3ccccc3c12 (stereo not drawn)
inactive: Potency [5] | Potency [1] | Potency [2] | Potency [3]
active: Potency [6] 23.9 µM | Potency [8] 10.7 µM | Potency [9] 16.9 µM

Clc1ccc(C(Cn2ccnc2)OCc2ccsc2Cl)c(Cl)c1 (stereo not drawn)
active: Potency [4] 23.9 µM
inactive: Potency [5] | Potency [1] | Potency [2] | Potency [3] | Potency [7]

Clc1ccc(C(Cn2ccnc2)OCc2c(Cl)cccc2Cl)c(Cl)c1 (stereo not drawn)
inactive: Potency [5] | Potency [6] | Potency [1] | Potency [7]
active: Potency [8] 16.9 µM

CC(C)N=C(N)/N=C(\N)Nc1ccc(Cl)cc1
active: Potency [8] 23.9 µM
inactive: Potency [5] | Potency [6] | Potency [1] | Potency [2] | Potency [3] | Potency [7]
